Hits are enriched below; roughly 12% of the tested compounds scored in any of these assays.
JMJD2A Tudor: inhibitors of human JMJD2A Tudor domain; O75164; hit rate 4.4% among 390,000; AlphaScreen JMJD2A-Tudor / H3K4me3 peptide binding; Potency, µM (series often up to 114 µM), for the others: top-dose activity change, negative = inhibition, most hits filed as inhibitors; note: % is set by controls: 0 for no effect and ±100 for the full control effect; nearly all actives have a fitted effect of over 50% in size
Target sequence (O75164 whole entry, looked up, the tested form may be a part): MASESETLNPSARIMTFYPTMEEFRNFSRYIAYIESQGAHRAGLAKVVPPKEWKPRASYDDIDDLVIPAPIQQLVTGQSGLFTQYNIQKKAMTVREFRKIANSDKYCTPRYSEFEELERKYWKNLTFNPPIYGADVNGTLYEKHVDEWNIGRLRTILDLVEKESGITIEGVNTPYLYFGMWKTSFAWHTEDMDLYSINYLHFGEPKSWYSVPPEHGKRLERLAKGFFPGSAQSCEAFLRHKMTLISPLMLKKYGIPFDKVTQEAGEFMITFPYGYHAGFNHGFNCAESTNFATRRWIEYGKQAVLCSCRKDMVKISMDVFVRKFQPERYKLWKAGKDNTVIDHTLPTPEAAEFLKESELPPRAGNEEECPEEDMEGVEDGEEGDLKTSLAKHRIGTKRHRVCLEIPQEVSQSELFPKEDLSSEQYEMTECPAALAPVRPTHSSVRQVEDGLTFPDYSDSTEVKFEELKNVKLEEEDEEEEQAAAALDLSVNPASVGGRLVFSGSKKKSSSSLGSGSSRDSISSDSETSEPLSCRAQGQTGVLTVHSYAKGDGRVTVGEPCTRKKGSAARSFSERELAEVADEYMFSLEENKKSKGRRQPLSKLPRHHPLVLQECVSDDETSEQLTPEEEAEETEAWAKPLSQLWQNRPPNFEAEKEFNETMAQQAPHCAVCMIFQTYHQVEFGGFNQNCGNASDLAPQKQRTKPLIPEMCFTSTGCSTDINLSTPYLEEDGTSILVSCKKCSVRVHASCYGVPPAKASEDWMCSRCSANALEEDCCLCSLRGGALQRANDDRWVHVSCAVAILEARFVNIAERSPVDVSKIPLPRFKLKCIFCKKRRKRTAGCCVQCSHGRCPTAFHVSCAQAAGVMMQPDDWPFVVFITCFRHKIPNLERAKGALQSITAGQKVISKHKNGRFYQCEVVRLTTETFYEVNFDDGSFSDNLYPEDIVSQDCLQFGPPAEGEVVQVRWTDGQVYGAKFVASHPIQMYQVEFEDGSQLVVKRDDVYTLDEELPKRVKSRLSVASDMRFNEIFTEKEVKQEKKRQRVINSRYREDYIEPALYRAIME
HP1b binding inh: inhibitors of HP1-beta chromodomain binding to methylated histone tails | Potency, µM (doses to about 114 µM), for the others: at the highest dose activity change, negative = inhibition, usual class: inhibitors | hit rate 0.56% among 390,000 | P83916 | AlphaScreen HP1-beta / biotin-H3K9me3 peptide binding; note: nearly all actives have a fitted effect of over 70% in size
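AlphaScreen: HP1-beta (50 nM) preformed 30 min with biotin-H3(1-18)K9me3 peptide (50 nM) in PBS pH 7.4, 0.01% Tween-20. Compound added for 30 min at RT, then streptavidin donor/nickel chelate acceptor beads (10 ug/mL) for 30 min.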
PLK1 PBD inh: inhibitors of human PLK1 polo-box domain binding; P53350; Plk1 PBD binding of FITC phosphopeptide, fluorescence polarization; Potency, µM, inactives show max response, negative = inhibition, usual class: inhibitors; hit rate 2.8% among 360,000; AID 720504; note: series mostly up to about 57 µM; % is set by controls: 0 for no effect and ±100 for the full control effect; nearly all actives have a fitted effect of over 65% in size
BAZ2B block: blocks human BAZ2B; Potency, µM (series often up to 114 µM), for inactives: at the top dose activity change, negative = inhibition, most hits filed as inhibitors; hit rate 4.4% among 360,000; AlphaScreen BAZ2B-H3K14Ac peptide displacement; note: % is set by controls: 0 for no effect and ±100 for the full control effect; nearly all actives have a fitted effect of over 60% in size
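Complex of BAZ2B and biotin-H3K14Ac (50 nM apiece) forms over 30 min at RT, then faces library compounds up to 110 uM for another 30 min; AlphaScreen beads added, 20 min dark incubation, luminescence read.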
G9a block: G9a (human) methyltransferase inhibition. Q96KQ7. G9a H3K9 monomethylation, AlphaScreen, 2 h. Potency, µM (highest dose often 102 µM), inactives show at the highest dose activity, negative = inhibition, actives largely listed as inhibitors. hit rate 8.8% among 350,000. AID 504332; note: % is set by controls: 0 for no effect and ±100 for the full control effect; nearly all actives have a fitted effect of over 75% in size
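Compounds were preincubated with 20 nM G9a for 15 min, after which biotinylated H3K9 peptide (500 nM) and SAM (20 uM) started a 2 h room-temperature reaction. Monomethylated product was quantified by antibody-based AlphaScreen chemiluminescence.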
Sfp PPTase inh: Sfp phosphopantetheinyl transferase inhibition. Q9F4F7. Biochemical Sfp PPTase activity, qHTS. Potency, µM, without a hit: largest response in the series, negative = inhibition, most hits filed as inhibitors. hit rate 3.5% among 310,000;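 note: the enzyme is Sfp with the accession as filed and its product quenches rhodamine fluorescence; 0% = enzyme reaction without inhibitor and -100% = no enzyme wells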
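Fluorescence-quenching assay: 15 nM Sfp-PPTase preincubated 15 min at room temperature with compound, then 5 uM rhodamine-CoA and 12.5 uM BHQ-2-labelled YbbR peptide added. Fluorescence (ex 525/em 598 nm) read at start and after 30 min; difference gives rate.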
Active calls of the source: *; ? = inconclusive; . = not tested or not shown; [ ] = another dose, or the depositor's remark. Calls come from the whole dose curve; as a rule, active = well fitted curve in the direction sought with a large enough effect; inconclusive = small, poorly fitted or top-dose-only effect, or another doubt; inactive = no such curve, though single readings can be large; an effect the other way counts as inactive or inconclusive. Potency is the fitted concentration of half-maximal effect.

SMILES	JMJD2A Tudor	HP1b binding inh	PLK1 PBD inh	BAZ2B block	G9a block	Sfp PPTase inh
CCCCC(=O)Nc1nnn(CCC)n1	-7%	7%	-5%	4%	4%[12.7 µM]	7%
CC1=NNC(=O)c2ccccc2O1	5µM*	27%	-13%	50µM*	-137%[59 µM]	?
COc1ccccc1C=NN=C(NN=Cc1ccccc1OC)NN=Cc1ccccc1OC	?	79µM*	-3%	.	.	.
CN(C1=C(N2CCOCC2)C(=O)c2ccccc2C1=O)c1ccccc1	16µM*	35µM*	-13%	10µM*	10µM*	-7%
Cc1ccc2nc(NC(=O)CCn3cccc3)sc2c1	-10%	30%	3%	-6%	3%	5%
CCC(=O)c1ccc(OCC(=O)OCC(=O)Nc2c(C)n(C)n(-c3ccccc3)c2=O)cc1	-9%	37%	-5%	2%	-33%	.
CC(C)c1ccc(S(=O)(=O)c2cnc(SCC(=O)Nc3cccc(C(F)(F)F)c3)nc2N)cc1	-10%	22%	.	-1%	-4%[59 µM]	.
O=C(CSc1n[nH]c(-c2ccccc2)n1)Nc1ncccn1	0%	37%	-2%	-36%	?	15%
CCCn1c2ccccc2c2nnc(SCc3[nH]c(=O)[nH]c3C(=O)CCCCC(=O)OCC)nc21	-20%	34%	-10%	-21%	?	25µM*
COc1ccc(CC(=O)NCc2n[nH]c(=S)n2-c2cccc(C)c2)cc1	7.9µM*	35%	1%	3%	11µM*	12%
CCOc1cc(CNCc2cc(OC)cc(OC)c2)ccc1OC	1µM*	?	-8%	?	40µM*	-16%
Cc1ccc(-c2nc3ncccc3o2)cc1NC(=O)c1ccc(-c2ccc(Cl)cc2)o1	-10%	34%	.	5%	1%[59 µM]	.
CCN(CC)CCN(C(=O)c1ccc(N2C(=O)CCC2=O)cc1)c1nc2cc3c(cc2s1)OCCO3	-32%	13%[57 µM]	-7%	.	50µM*	?
CCOC(=O)COc1ccc(S(=O)(=O)N2CCN(c3ccc(OC)cc3)CC2)cc1	28µM*	-16%	?	-5%	4%	10%
COc1cc(/C=N/O)ccc1OCc1ccc(Cl)cc1	.	.	.	-11%	.	-27%
CCOc1cccc(/C(O)=C2/C(=O)C(=O)N(CCOC)C2c2ccco2)c1 (centres undefined)	79µM*	19%	-1%	9%	?	?
O=C(COc1ccc(F)cc1F)N1CCCCCCC1	5%	36%	?	-5%	.	-2%
CN(CC(=O)Nc1ccc(F)cc1)C(=O)c1cc(-c2ccco2)nc2ccccc12	?	-14%	?	40µM*	-10%[0.501 µM]	.
CCOC(=O)N1CCN(C(=S)NC(=O)c2cc(Br)ccc2Cl)CC1	-12%	7%	-9%	-15%	?	31%
CCCC#Cc1ccc2c(c1)O[C@H](CN(C)C(=O)CC1CC1)[C@H](C)CN([C@@H](C)CO)S2(=O)=O	.	.	-12%	.	.	.
COc1ccc(NC(=O)CC(C)n2nc(C)cc2C)cc1Cl (centres undefined)	-19%	6%	.	-4%	5%[59 µM]	.
Cc1[nH]c2ccccc2c1/C=N/NC(=O)Nc1ccccc1	-7%	55%	-2%	-13%	1%	16%
O=[N+]([O-])c1ccc(N2CCN(CCO)CC2)cc1Sc1nc2ccccc2[nH]1	-18%	37%	-5%	-1%[57.1 µM]	2%	4%
COc1ccc(OC)c(CN2CCCCCC2)c1	14µM*	?	-9%	79µM*	45µM*	10%
CCc1c(C)sc(NC(=O)c2cc(CC(C)C)on2)c1C#N	6%	19%	15µM*	-3%	?	-7%
SMILES	JMJD2A Tudor	HP1b binding inh	PLK1 PBD inh	BAZ2B block	G9a block	Sfp PPTase inh
CCN(CC)Cc1cc(Oc2ccc(O)c(CN(CC)CC)c2)ccc1O	.	.	-9%	.	.	.
Cc1ccc(/C=C2\SC(=O)N(CCNC(=O)C3CSC4(C)CCC(=O)N34)C2=O)cc1 (centres undefined)	-18%	13%	-5%	-24%	35µM*	.
C=C1C(=O)[C@@]23[C@H](O)C[C@@H]4C(C)(C)CC[C@H](O)[C@]4(C)[C@@H]2C[C@H](O)[C@@H]1[C@H]3O	-6%	50%	-12%	16%	-2%	45µM*
O=C(Nc1ccc(S(=O)(=O)N2CCCCC2)cc1)C1CC(=O)N(c2ccc(Cl)cc2)C1 (centres undefined)	-21%	6%	-7%	-23%	-19%	20%
COc1ccc(CNC(=O)Nc2nc(C(N)CCc3ccccc3)cs2)cc1 (centres undefined)	.	.	-4%	.	.	.
Cc1cccc(Oc2cc([N+](=O)[O-])cc3c2C(=O)Nc2ccccc2O3)c1	?	-9%	9%	?	-15%	3%
CCOC(=O)N/N=C1/C[C@@H](O)[C@@H](O)[C@@H]2[C@@H]3C(=O)N(C(C)(C)C)C(=O)[C@H]3CC[C@@H]12	.	.	.	.	.	4%
CCCN(C(=O)CSc1n[nH]c(-c2ccc(OC)cc2)n1)c1c(N)n(Cc2ccccc2)c(=O)[nH]c1=O	-14%	22%	3%	2%	45µM*	.
COc1ccccc1C(=O)OCC(=O)NC12CC3CC(CC(C3)C1)C2	-1%	5%	-3%	9%	?	.
CC(C)n1c(O)c(N=NC(=O)Cc2csc(N3CCOCC3)n2)c2ccccc21	-25%	19%	-1%	40µM*	?	-2%
CCOC(=O)Cc1ccc(NCc2ccc(Cl)cc2)cc1	?	9%	-7%	?	50µM*	-15%
CN1C(=O)/C(=C/C=C2\SCCN2C)N(C)C1=S	-22%	?	40%	-35%	40µM*	-12%
CCC(CO)Oc1cc(NCc2ccccc2F)c2ncn(C(C)C)c2c1 (centres undefined)	?	-3%	-8%	?	18%[2.33 µM]	.
Cc1cc2nn(-c3ccccc3)nc2cc1NC(=O)COc1ccc(Cl)cc1	-3%	36%	.	3%	-4%[59 µM]	.
CCc1ccc(N2C(=O)CC(c3cc(OC)ccc3OC)C3=C2COC3=O)cc1 (centres undefined)	-14%	17%	.	-29%	-3%[59 µM]	.
Nc1ccnc(=O)[nH]1	-6%	37%	-2%	-2%	16%[59 µM]	.
COc1ccccc1N1CCN(Cc2ccc(O)c3ncccc23)CC1	13µM*	-11%	-4%	4.5µM*	?	-18%
O=C(CN1CCN(c2ccc(F)cc2)CC1)Nc1ccc2c(c1)OCCO2	-24%	-13%	-6%	-8%	14%	13%
CC1=CC(C)(C)Nc2ccc(OC(=O)CCN3C(=O)c4ccccc4C3=O)cc21	-19%	?	-6%	35µM*	20µM*	13%
Cc1cc(/C=N/O)c(C)n1-c1ccc(Br)cc1	?	?	-7%	45µM*	?	-6%
CCN(CC)c1cc2c(cc1F)c(=O)c(S(=O)(=O)c1cc(C)ccc1C)cn2Cc1ccccc1	2%	32%	.	0%	-3%[59 µM]	.
C=CCn1c(-c2ccoc2C)n[nH]c1=S	-1%	12%	-10%	?	?	4%

Bioassay records: PubChem, National Center for Advancing Translational Sciences (NCATS)
